This note sets out measurements from PubChem BioAssay AID1458 (National Center for Advancing Translational Sciences (NCATS), 2008).

Among all 210,000 compounds or so, about 5,900 (2.8%) were called active. Entries that show only a call come without a potency. Another 5% or so got no clear call; they are omitted. Calls come from the whole dose curve; as a rule, active = well fitted activation curve with a large enough effect; inconclusive = small, poorly fitted or top-dose-only effect; inactive = no such curve, though single readings can be large or run the other way. Many of the other results were omitted from the sample, so actives are more common in it than they were.
Potency is the fitted concentration of half-maximal effect.

A short description of this test: qHTS Assay for Enhancers of SMN2 Splice Variant Expression. Note: nearly all actives have a fitted effect of over 55% in size. Conditions: HEK293 SMN2-luciferase splicing reporter, luminescence, 30-36 h; series mostly up to 46.1 µM. An excerpt: NIH Chemical Genomics Center [NCGC] NIH Molecular Libraries Probe Production centers Network [MLPCN] MLPCN Grant: R03 MH084179-01 Assay Submitter (PI): Elliot Androphy NCGC Assay Overview: Spinal muscular atrophy (SMA) is caused by insufficient levels of the survival motor neuron protein SMN. The SMN locus on chromosome 5q13 contains two inverted copies of SMN called SMN1 and SMN2 which are 99% identical at the amino acid level. SMN1 is a fully functional protein and SMN2 skips exon 7 90% of the time. Skipping of exon 7 produces non-functional protein product. 10% of the SMN2 protein includes exon 7 and is fully functional. In the SMA disease state, mutations in the SMN1 locus are the cause of the disease state. Because only 10% of SMN2 is of the fully functional form, it is not sufficient to overcome the deficiency produced by the loss of the SMN1 product. A therapy that either increase the amount of SMN2 product made or to increase the inclusion of exon 7 has been proposed for the treatment of SMA. We have designed an assay to identify small molecules that can increase the amount of functional SMN2 product by appending a luciferase reporter gene after the native SMN2 gene, such that inclusion of exon 7 in the expressed product places the luciferase sequence in frame, thus generating functional luciferase enzyme.
NCGC Assay Protocol Summary: This screen utilizes a luciferase reporter gene assay, combining the promoter and splicing based cassettes in tandem with the major portion of the native SMN2 cDNA, and then transfected into HEK293 cells. Compounds that increase luciferase signal presumably enhance expression of the functional SMN2 splice variant. Passaging media contained DMEM w/ glutamax (+phenol red) 10% FCS, 1x pen/strep, 200 ug/ml hygro, 1x sodium pyruvate. Assay media contained DMEM w/ glutamax (-phenol red) 10% FCS, 1x pen strep, 1x pyruvate Sequence, Parameter, Value, Description (1) Cells, […], 2000 cells/well, 1536 TC treated White solid bottom plate (2) Time, 10-12 hours, 37C 5% CO2 (3) Compound, 23 nl, MLSMR Library (4) Control Compound, 23 nL, Sodium butyrate st 4.5mM (final) conc (5) Time, 30-36 hours, 37C 5% CO2 (6) Reagent, 3 ul, One Glo (TM) from Promega (7) Time, 5-15 minutes, Room temp (8) Detector, Viewlux: luminescent read, 60 second integration, high speed 2x binning Keywords: Spinal muscular atrophy, SMA, SMN2, high throughput screening, MLSMR, MLPCN, NIH Roadmap, qHTS and NCGC
For the compound `O=[N+]([O-])c1cc(C(F)(F)F)ccc1NN=C1CCCC1`, the Potency result is “inactive”. Consider `COc1ccc(S(=O)(=O)c2c(Nc3cccc(Cl)c3)sc(C(=O)c3ccccc3)c2N)cc1`, for which the Potency result was “inactive”. As to `O=C(Cn1ncc2c3ccccc3n(Cc3ccccc3)c2c1=O)NCc1ccccn1`, the Potency entry was “inactive”. Regarding `Cc1ccccc1C(=O)Nc1ccc(N2CCCCCC2)cc1`, the Potency was 12.6 µM (active). With `COc1ccc2[nH]c(=O)c(-c3noc(-c4ccc(F)cc4)n3)cc2c1`, the Potency entry was “inactive”. `CC1=Nc2cc(C(=O)N3CCC(C)CC3)ccc2Sc2ccc(Cl)cc21`: the Potency result is “inactive”. Turning to `CC(C)Oc1ccc(CNC(=O)C2CCN(c3nc4ccccc4n(C)c3=O)CC2)cc1`, the Potency entry was “inactive”. Regarding `CC(C)C(=O)Nc1cccc(NC(=O)c2ccc([N+](=O)[O-])cc2Cl)c1`, the Potency result was “inactive”. Regarding `N=c1oc2ccccc2cc1C(=O)N/N=C/c1ccccc1`, the Potency result is “inactive”. Regarding `Cc1cc(C)cc(OCC(=O)Nc2ccc(S(=O)(=O)Nc3ccccn3)cc2)c1`, the Potency result was “inactive”. For the compound `COc1ccc(CNC(=O)c2cc3c(=O)[nH]c4ccc(C)cc4c3s2)c(OC)c1`, the Potency result is “inactive”. In the case of `COc1ccc(/C=C/C(=O)Nc2cccnc2)cc1OC`, the Potency result is “inactive”. For the compound `O=C(CN1C(=O)COc2ccccc21)Nc1ccc(F)cc1`, the Potency entry is “inactive”. As for `COc1ccc(CCNC(=O)CCc2c(C)nc3c(c(C)nn3-c3ccc(C)c(C)c3)c2C)c(OC)c1OC`, the Potency entry was “inactive”. For `CCOc1ccc2nc(N3CCCC(C(=O)Nc4cc(C)ccc4C)C3)sc2c1` (stereo not given), the Potency was 14.1 µM (active). In the case of `COC(=O)c1cc(NC(=O)CC2C(=O)NCCN2C(=O)c2ccc(F)cc2)cc(C(=O)OC)c1` (stereo not given), the Potency was 10 µM (active). Regarding `CCC(=O)Nc1sc(C(=O)Nc2ccccc2)c(C)c1C(=O)OC`, the Potency is 3.55 µM (active). Regarding `Cc1ccc(-n2c(SCC(=O)Nc3cccc(F)c3)nc3c(oc4ccccc43)c2=O)cc1C`, the Potency result is “inactive”. Consider `COc1ccc(CNC(=O)c2ccc(NC(=O)N3CC4CCCN4c4ccccc43)cc2)cc1` (stereo not given), for which the Potency entry is “inactive”. Under `Cc1ccnc(NC(=O)c2ccoc2C)c1` stands 15.8 µM (active). For `O=C1NC(Nc2nc3ccccc3s2)(C(F)(F)F)C(=O)N1C1CCCCC1` (stereo not given) the value was “inactive”. For `O=C(Cc1ccccc1)NC(=S)Nc1ccc(N2CCCCC2)cc1` the value was “inactive”; for `CC(C)(C)c1ccc(/C=C/C(=O)Nc2ncccn2)cc1`, 22.4 µM (active).

In the case of `COc1ccc(C(=O)Nc2nc(-c3ccc(S(=O)(=O)N4CCOCC4)cc3)cs2)cc1`, the Potency result is “inactive”. Under `COc1ccc(CN2C(=O)C(NC(=O)c3cccc(C)c3)(C(F)(F)F)N=C2c2ccccc2)cc1` (stereo not given) stands “inactive”; under `O=C(NC1CCCC1)c1ccc(Br)s1`, “inactive”; under `COc1ccc(C(=O)Cc2cnn(-c3ccccc3)c2)c(O)c1`, 17.8 µM (active).

`O=C(Nc1ccn(Cc2ccccc2)n1)c1n[nH]c([N+](=O)[O-])c1Cl`: the Potency is 3.16 µM (active). Regarding `COc1ccccc1N1CCN(c2ncnc3onc(-c4cccc(Cl)c4)c23)CC1`, the Potency result was “inactive”. On to `Cc1cc(C(=O)NCCCc2ccccc2)no1`, for which the Potency result was “inactive”. Turning to `O=C(CCS(=O)(=O)c1ccccc1)Nc1nc2c(s1)CCCC2`, the Potency entry was “inactive”. Take `CCNS(=O)(=O)c1cc(-c2nnc(Nc3cccc(C(F)(F)F)c3)c3ccccc23)ccc1C`: the Potency result is “inactive”. Consider `CCOc1ccc(C(=O)c2cn(Cc3ccccc3OC)c3ccc(F)cc3c2=O)cc1`, for which the Potency result is “inactive”. `CC(=O)c1cccc(NC(=O)N2CCCC2C(=O)NCCc2ccccc2)c1` (stereo not given): the Potency result was “inactive”.

Regarding `COc1ccc(C)cc1N(CC(=O)N1CCC(C)CC1)S(=O)(=O)c1ccc(C)cc1`, the Potency entry is “inactive”. Consider `O=C(Nc1nncs1)c1ccccc1NS(=O)(=O)c1cccs1`, for which the Potency entry is “inactive”.

With `Cc1cc(-c2ccccc2)n2nc(-c3ccccc3)cc2n1`, the Potency entry was “inactive”. Turning to `Cc1ccc(Cl)cc1NC(=O)C(C)n1nnc2sc(-c3ccccc3)cc2c1=O` (stereo not given), the Potency entry is “inactive”.

As for `O=C(NCc1cccnc1)c1cccc(-c2cc3ccccc3oc2=O)c1`, the Potency entry was “inactive”. Under `O=C(NCc1ccccc1)c1cc(-c2cccc(Cl)c2)on1` stands “inactive”. Regarding `O=C(CSc1oc(-c2ccccc2)nc1S(=O)(=O)c1ccc(Br)cc1)NC1CCCCC1`, the Potency result is “inactive”. `COc1ccc(-c2nn(-c3ccccc3)cc2/C=C\C(=O)Nc2ccc(C(=O)O)cc2)cc1`: the Potency entry was “inactive”.

For `Cc1ccc(NC(=O)C(Cc2ccccc2)NS(=O)(=O)c2ccc3c(c2)oc(=O)n3C)cc1C` (stereo not given), the Potency entry was “inactive”. In the case of `CCOc1ccccc1N(C)C(=O)c1cc2c(s1)-c1ccccc1OC2`, the Potency entry is “inactive”.

For the compound `COc1ccc(NC(=O)NC(C)c2c(-n3cccc3)sc(C)c2C)cc1OC` (stereo not given), the Potency entry was “inactive”. Under `COc1ccc(N2CCN(C(=O)CSc3nc4cc(OC)c(OC)cc4cc3C#N)CC2)cc1` stands “inactive”; under `O=C(CCS(=O)(=O)c1cccc2nsnc12)N1CCN(c2ccccc2F)CC1`, “inactive”. For `O=C(Nc1ccc(-c2nnc(-c3ccccc3)o2)cc1)C1CCCO1` (stereo not given) the value was 3.55 µM (active); for `CCOc1ccc(CNCCSc2nnnn2C)cc1`, “inactive”; for `CCNC(=O)CSc1nc(-c2ccccc2)cs1`, “inactive”.
